Here are results for 36 compounds from PubChem BioAssay (EPA / NIEHS).

Each structure is given as a SMILES string. “And” between values parts separate entries of the source, which are not always exact repeats. Equal entries are not always repeated. Some structures have more than one record in an assay (separate samples or runs), and their calls can disagree. The source made the active and inactive calls. The calls were made as follows: active = hit-call score of the fitted dose curve at least 0.9, where 1 is the maximum; inactive = score below 0.9.

The term AC50 denotes the concentration at which the activity in the assay is half-maximal.

Read-out in the experiment: TIMP metallopeptidase inhibitor 2 (TIMP2), TIMP2 (gene 7077)
In words: BSK_hDFCGF_TIMP2: BioMAP Diversity Plus: hDFCGF Assay for TIMP metallopeptidase inhibitor 2 (TIMP2) Biomarker Activity (AID 2284289). As to conditions: primary human foreskin fibroblasts. Here is the method: BSK_hDFCGF is a cell-based, multiplexed-readout assay that uses foreskin fibroblast, a human skin primary cell, with measurements taken at 24 hours after chemical dosing in a 96-well plate.BSK_hDFCGF_TIMP2 is an assay component measured in the BSK_hDFCGF assay. It measures TIMP-2 antibody related to regulation of gene expression using ELISA technology.Data from the assay component BSK_hDFCGF_TIMP2 was analyzed at the endpoint, BSK_hDFCGF_TIMP2, in the positive analysis fitting direction relative to DMSO as the negative control and baseline of activity. Using a type of binding reporter, gain or loss-of-signal activity can be used to understand protein changes. To generalize the intended target to other relatable targets, this assay endpoint is annotated to the 'protease' intended target family, where the subfamily is 'matrix metalloproteinase'.
The levels of cell surface (or secreted, indicated by the prefix "s") biomarker endpoints were measured by ELISA. Overt cytotoxicity to cells in confluent adherent cultures (all systems other than the BT system) was assessed by measuring total protein levels using sulforhodamine B (SRB) staining in parallel cultures at the time of biomarker measurements, indicated as SRB endpoints. For proliferation assays for adherent cell types, individual cell types are cultured at sub-confluence and relative cell numbers quantified by SRB staining at time points optimized for each system (48 h: 3C and CASM3C systems; 72 h: BT and HDF3CGF systems; 96 h: SAg system). SRB was performed by staining cells with 0.1% SRB after fixation with 10% TCA and reading wells at 560 nm.Viability and proliferation of PBMC (T cells) was quantified by Alamar Blue reduction for the SAg and BT systems. For PBMC viability (referred to as PBMC Cytotoxicity within the assay endpoint names), cells were plated (75,000/well in a 96-well plate) and then chemical samples added for 1 h before addition of activators, SEB and TSST-1 (20 ng/mL final concentration each). Cells were incubated for 90 h. Then, Alamar Blue (20 uL/well) (Invitrogen, Cat DAL1100) was added for 6 h, and the plates were read with a fluorescence microplate reader at 546/580 nm (excitation/emission). For PBMC proliferation, cells were plated and activated as above but incubated for only 16 h prior to addition of Alamar Blue. Plates were read after 6 h.
In the case of `COC(=O)CCC(F)(F)C(F)(F)C(F)(F)C(F)(F)F`, the result was inactive.
Consider `FC(F)(F)C(F)(F)C(F)(F)C(F)(F)C(F)(F)C(F)(F)CCS`, for which the outcome was inactive.
As to `FC(F)(F)C(F)(F)C(F)(F)N(C(F)(F)C(F)(F)C(F)(F)F)C(F)(F)C(F)(F)C(F)(F)F`, the outcome was inactive.
With `C=CC(F)(F)C(F)(F)C(F)(F)C(F)(F)C(F)(F)C(F)(F)C(F)(F)C(F)(F)F`, the result was inactive.
For the compound `O=C(O)C(F)(OC(F)(F)C(F)(OC(F)(F)C(F)(F)C(F)(F)F)C(F)(F)F)C(F)(F)F` (stereo not given), the result was inactive.
As to `O=S(=O)(O)C(F)(F)C(F)(F)C(F)(F)C(F)(F)C(F)(F)C(F)(F)C(F)(F)F`, the outcome was inactive.
Turning to `O=C(O)C=C(C(F)(F)F)C(F)(F)F`, the result was inactive.
On to `O=C(O)C(F)(F)C(F)(F)C(F)(F)C(F)(F)C(F)(F)C(F)(F)C(F)(F)C(F)(F)Cl`, for which the AC50 was 6.54 µM (active) and the result was inactive.
As for `O=C(CC(=O)C(F)(F)C(F)(F)F)C(F)(F)F`, the result was inactive.
`C=CC(=O)OCC(F)(F)C(F)(F)C(F)(F)C(F)(F)C(F)(F)C(F)(F)C(F)(F)F`: the outcome was inactive.
For `O=C(Cl)C(F)(F)C(F)(F)C(F)(F)C(F)(F)C(F)(F)C(F)(F)C(F)(F)C(F)(F)F`, the result was inactive and the AC50 is 1.59 µM (active).
Regarding `FC(F)(F)C(F)(F)C(F)(F)C(F)(F)C(F)(F)C(F)(F)C(F)(F)Br`, the result was inactive.
Turning to `FC(F)(F)C(F)(F)C(F)(F)C(F)(F)CCI`, the result was inactive.
As to `CCCCC(CC)COP(=O)(O)OCC(CC)CCCC` (stereo not given), the outcome was inactive.
For `OCC(F)(F)C(F)(F)C(F)(F)F`, the result was inactive.
`O=C(O)C(F)(F)C(F)(F)OC(F)(F)F`: the outcome was inactive.
On to `O=P(O)(O)OCCC(F)(F)C(F)(F)C(F)(F)C(F)(F)C(F)(F)C(F)(F)F`, for which the outcome was inactive.
Regarding `O=C(O)C(F)(F)C(F)(F)C(F)(F)F`, the result was inactive.
On to `C=C(C)C(=O)OCC(F)(F)C(F)(F)C(F)(F)F`, for which the outcome was inactive.
On the same count and under the same terms, the same measure for `O=C(O)C(F)(F)C(F)(F)C(F)(F)C(F)(F)F`: “inactive”; for `FC(F)(F)C(F)(F)C(F)(F)CI`: “inactive”.
With `FC(F)(F)C(F)(F)C(F)(F)C(F)(F)C(F)(F)C(F)(F)C(F)(F)C(F)(F)CCS`, the result was inactive and the AC50 is 0.0245 µM (active).
As for `CCO[Si](CCC(F)(F)C(F)(F)C(F)(F)C(F)(F)C(F)(F)C(F)(F)F)(OCC)OCC`, the result was inactive.
Turning to `O=S(=O)(OCC(F)F)C(F)(F)F`, the result was inactive.
`CCCCCCCCC(F)(F)C(F)(F)C(F)(F)C(F)(F)C(F)(F)C(F)(F)F`: the result was inactive.
For `C=CC(=O)OCC(F)(F)C(F)(F)C(F)(F)C(F)(F)COC(=O)C=C`, the AC50 was 12.4 µM (active) and 12.7 µM (active).
On to `OCC(F)(F)C(F)(F)C(F)(F)C(F)F`, for which the result was inactive.
With `OCC(F)(F)C(F)(F)C(F)(F)C(F)(F)C(F)(F)C(F)(F)F`, the result was inactive and the AC50 was 42.2 µM (active).
`O=C(O)C(F)(F)C(F)(F)F`: the outcome was inactive.
As for `FC1CC(F)(F)C(F)(F)C1(F)F` (stereo not given), the outcome was inactive.
With `FC(F)(F)C(F)(F)C(F)(F)C(F)(F)C(F)(F)C(F)(F)C(F)(F)C(F)(F)F`, the result was inactive.
On to `OCCCC(F)(F)C(F)(F)C(F)(F)F`, for which the outcome was inactive.
Take `C=C(C)C(=O)OCC(F)(F)C(F)(F)C(F)(F)C(F)(F)C(F)(F)C(F)(F)C(F)(F)F`: the outcome was inactive.
Consider `OCC(F)(F)C(F)(F)C(F)(F)C(F)(F)C(F)(F)C(F)F`, for which the result was inactive.
The same measure, in the same setting: the result for `FC(F)(F)C(F)(F)C(F)(F)C(F)(F)C(F)(F)C(F)(F)C(F)(F)I` reads “inactive”; that for `FC(F)(F)C(F)(F)C(F)(F)C(F)(F)C(F)(F)C(F)(F)CC1CO1` (stereo not given), “inactive”.
